The supplement of paper PMC7411640
Structures can show the parent of a compound that is named as a salt.

Each compound was assayed on MDA-MB-468 (assay: phospho-S6 immunofluorescence (DAPI-normalised), per-plate z-score; higher = higher phospho-S6 signal (less pathway suppression)). Conditions: co-treatment: GDC0941 450 nM; 24 h.
Description: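 GPCR-targeted compound library (MedChemExpress HY-L006) tested on MDA-MB-468 PTEN-null TNBC cells in 384-well plates at 0.1, 1 or 10 uM, combined with vehicle, GDC0941 450 nM or lapatinib 1 uM, for 24 h. Phospho-S6 (S240/244) immunofluorescence normalised to DAPI and expressed as a per-plate z-score; values are the mean of biological triplicates.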

SMILES	phospho-S6 immunofluorescence (z-score)
CCCCC1=NC2(CCCC2)C(=O)N1Cc1ccc(-c2ccccc2-c2nnn[nH]2)cc1 [Irbesartan] (compound 10 µM)	0.03
Cc1c(CC(=O)O)c2cccnc2n1Cc1ccc(S(C)(=O)=O)cc1C(F)(F)F [Fevipiprant] (compound 10 µM)	-2.62
OCC1OC(n2cnc3c(NCCc4ccccc4)ncnc32)C(O)C1O (configuration not stated) [N6-(2-Phenylethyl)adenosine] (compound 10 µM)	0.87
CCCN[C@H]1CCc2nc(N)sc2C1 [Pramipexole (dihydrochloride)] (compound 10 µM)	0.87
C[N+](C)(C)CCOC(N)=O [Carbamoylcholine (chloride)] (compound 10 µM)	0.06
CC1(C)O[C@@H]2C[C@H]3[C@@H]4CCC5=CC(=O)C=C[C@]5(C)[C@@]4(F)[C@@H](O)C[C@]3(C)[C@]2(C(=O)CO)O1 [Triamcinolone (acetonide)] (compound 10 µM)	-1.69
CCCCC(=O)N(Cc1ccc(-c2ccccc2-c2nnn[nH]2)cc1)[C@H](C(=O)O)C(C)C.CCOC(=O)[C@H](C)C[C@@H](Cc1ccc(-c2ccccc2)cc1)NC(=O)CCC(=O)O (compound 10 µM)	0.23
C=CCN1CCCC1CNC(=O)c1cc(S(N)(=O)=O)cc(OC)c1OC (configuration not stated) [Veralipride] (compound 10 µM)	-0.02
Cc1sc(C)c(C(=O)NC2(c3ccc(C(=O)O)cc3)CC2)c1Cc1ccc(C(F)(F)F)cc1 (compound 10 µM)	-1.42
N[C@@H](Cc1ccc(O)c(O)c1)C(=O)O (compound 10 µM)	-0.94

Same assay, conditions: co-treatment: lapatinib 1 uM; 24 h

SMILES	phospho-S6 immunofluorescence (z-score)
OCCN1CCN(CCCN2c3ccccc3Sc3ccc(Cl)cc32)CC1 [Perphenazine] (compound 10 µM)	-5.07
C[C@@H]1C[C@H]2[C@@H]3CCC4=CC(=O)C=C[C@]4(C)[C@@]3(Cl)[C@@H](O)C[C@]2(C)[C@@]1(OC(=O)c1ccco1)C(=O)CCl [Mometasone furoate] (compound 10 µM)	0.3
CN1CCC(=C2c3ccccc3C=Cc3ccccc32)CC1 [Cyproheptadine (hydrochloride)] (compound 10 µM)	-1.26
O=C1NCCN1CCN1CCC(c2cn(-c3ccc(F)cc3)c3ccc(Cl)cc23)CC1 [Sertindole] (compound 10 µM)	-6.25
CN1CCc2cc(Cl)c(O)cc2[C@@H](c2ccccc2)C1 (compound 10 µM)	-1.63
Cc1c(-c2ccccc2)oc2c(C(=O)OCCN3CCCCC3)cccc2c1=O [Flavoxate (hydrochloride)] (compound 10 µM)	0.29
O=C1Cc2cc(CCN3CCN(c4nsc5ccccc45)CC3)c(Cl)cc2N1 [Ziprasidone (hydrochloride monohydrate)] (compound 10 µM)	-9.79
CN1CCN(C(=O)c2cc3cc(Cl)ccc3[nH]2)CC1 (compound 10 µM)	-0.96
CC(C)=CCC[C@](C)(O)[C@H]1CC[C@]2(C)[C@@H]1[C@H](O)C[C@@H]1[C@@]3(C)CC[C@H](O)C(C)(C)[C@@H]3[C@@H](O)C[C@]12C [(20S)-Protopanaxatriol] (compound 10 µM)	-2.12
CC1CCN(CC[C@H]2CCCN2S(=O)(=O)c2cccc(O)c2)CC1 (compound 10 µM)	0.2
CCCN(CCc1cccs1)C1CCc2c(O)cccc2C1 (racemic) [rac-Rotigotine (Hydrochloride)] (compound 10 µM)	0.67
Cc1ccc(F)cc1C(=O)Nc1ccc(C(=O)N2Cc3cccn3Cc3ccccc32)c(Cl)c1 [Lixivaptan] (compound 10 µM)	-0.79
CN(C)CCSSCCNC(=O)C1CCN(C(=O)CSc2ccc(Cl)cc2)CC1 [6H05 (trifluoroacetate)] (compound 10 µM)	2.33
Nc1ccc(/C=C/c2cccc(C(=O)O)n2)cc1 (compound 10 µM)	0.88
Cc1nc2n(c(=O)c1CCN1CCC(c3noc4cc(F)ccc34)CC1)CCCC2O (configuration not stated) [Paliperidone] (compound 10 µM)	0.36
OC(CCN1CCCCC1)(c1ccccc1)C1CC2C=CC1C2 (configuration not stated) [Biperiden (Hydrochloride)] (compound 10 µM)	-0.97
COc1cc2nc(N(C)CCCNC(=O)C3CCCO3)nc(N)c2cc1OC (configuration not stated) [Alfuzosin] (compound 10 µM)	0.71
CC(=O)OCC(=O)[C@@]12OC(C)(C)O[C@@H]1C[C@H]1[C@@H]3C[C@H](F)C4=CC(=O)C=C[C@]4(C)[C@@]3(F)[C@@H](O)C[C@@]12C [Fluocinonide] (compound 10 µM)	0.59
CC1(C)O[C@@H]2C[C@H]3[C@@H]4CCC5=CC(=O)C=C[C@]5(C)[C@H]4[C@@H](O)C[C@]3(C)[C@]2(C(=O)CO)O1 [Desonide] (compound 10 µM)	0.54

SMILES	phospho-S6 immunofluorescence (z-score)
NC(=O)c1ccc[n+]([O-])c1 [Nicotinamide N-oxide] (compound 10 µM)	0.22
Cc1c(Cc2ccc3ccccc3n2)c2cc(F)ccc2n1CC(=O)O (compound 10 µM)	0.39
Nc1ncnc2c1ncn2C1CCCO1 (configuration not stated) (compound 10 µM)	-0.67
COC(=O)[C@H]1[C@H]2C[C@H]3c4[nH]c5ccccc5c4CCN3C[C@H]2CC[C@@H]1O [Rauwolscine (hydrochloride)] (compound 10 µM)	0.38
CCCCCCCCOc1ccccc1C(=O)Nc1ccc(C(=O)OCC[N+](C)(CC)CC)cc1 [Otilonium (bromide)] (compound 10 µM)	2.8
CN(C)CCOC(C)(c1ccccc1)c1ccccn1 (configuration not stated) [Doxylamine (succinate)] (compound 10 µM)	-0.64
Cc1noc(-c2ccc(-c3ccc(CC(=O)O)cc3)cc2)c1NC(=O)OC(C)c1ccccc1Cl (configuration not stated) (compound 10 µM)	0.28
CC(=O)N[C@H](Cc1ccc2ccccc2c1)C(=O)N[C@H](Cc1ccc(Cl)cc1)C(=O)N[C@H](Cc1cccnc1)C(=O)N[C@@H](CO)C(=O)N(C)[C@@H](Cc1ccc(O)cc1)C(=O)N[C@H](CC(N)=O)C(=O)N[C@@H](CC(C)C)C(=O)N[C@@H](CCCCNC(C)C)C(=O)N1CCC[C@H]1C(=O)N[C@H](C)C(N)=O [Abarelix] (compound 10 µM)	0.65
CCCCC1=NC2(CCCC2)C(=O)N1Cc1ccc(-c2ccccc2-c2nnn[nH]2)cc1 [Irbesartan] (compound 10 µM)	0.13
Cc1c(CC(=O)O)c2cccnc2n1Cc1ccc(S(C)(=O)=O)cc1C(F)(F)F [Fevipiprant] (compound 10 µM)	-1.74
OCC1OC(n2cnc3c(NCCc4ccccc4)ncnc32)C(O)C1O (configuration not stated) [N6-(2-Phenylethyl)adenosine] (compound 10 µM)	1.11
CCCN[C@H]1CCc2nc(N)sc2C1 [Pramipexole (dihydrochloride)] (compound 10 µM)	0.31
C[N+](C)(C)CCOC(N)=O [Carbamoylcholine (chloride)] (compound 10 µM)	0.02
CC1(C)O[C@@H]2C[C@H]3[C@@H]4CCC5=CC(=O)C=C[C@]5(C)[C@@]4(F)[C@@H](O)C[C@]3(C)[C@]2(C(=O)CO)O1 [Triamcinolone (acetonide)] (compound 10 µM)	1.39
CCCCC(=O)N(Cc1ccc(-c2ccccc2-c2nnn[nH]2)cc1)[C@H](C(=O)O)C(C)C.CCOC(=O)[C@H](C)C[C@@H](Cc1ccc(-c2ccccc2)cc1)NC(=O)CCC(=O)O (compound 10 µM)	0.37
C=CCN1CCCC1CNC(=O)c1cc(S(N)(=O)=O)cc(OC)c1OC (configuration not stated) [Veralipride] (compound 10 µM)	1.05
Cc1sc(C)c(C(=O)NC2(c3ccc(C(=O)O)cc3)CC2)c1Cc1ccc(C(F)(F)F)cc1 (compound 10 µM)	-0.58
N[C@@H](Cc1ccc(O)c(O)c1)C(=O)O (compound 10 µM)	-0.12
